Reference: PubChem BioAssay AID492948 (National Center for Advancing Translational Sciences (NCATS), 2010)
Records with an inconclusive call do not appear. The source made the active and inactive calls. The call rests on the fitted dose curve; in most records, active means well fitted activation curve with a large enough effect; inconclusive means small, poorly fitted or top-dose-only effect; inactive means no such curve, though single readings can be large or run the other way.

Assay: qHTS Assay for Agonists of the Relaxin Receptor RXFP1: V1B Hit Validation;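 further: counter-screen in HEK293 cells expressing V1B rather than RXFP1 for selectivity; nearly all actives have a fitted effect of over 65% in size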;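 on activation: cAMP accumulation with PDE4 inhibitor Ro 20-1724 present during compound exposure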
Conditions: HEK293 V1B cells, cAMP TR-FRET, 30 min; series mostly up to 115 µM
Summary of the method: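 Cells: HEK293, 2000/well. Cpd 30 min, 37C, 5% CO2, + PDE4 inhibitor Ro 20174. Lyse, HTRF cAMP, 30 min RT. Norm: buffer = 0%, porcine relaxin 29 nM = 100%.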
Potency means the concentration at half of the fitted maximal effect.

SMILES | Potency
Cc1cc(C(=O)OCC(=O)c2ccc(Br)s2)no1 | 21.8 µM (active)
Brc1ccc2ncnc(NCc3cccnc3)c2c1 | 38.9 µM (active)
COc1ccc(NC(=O)CCCc2nnc3n(C)c(=O)c4sccc4n23)cc1 | 43.6 µM (active)
Cn1c(=O)c2sccc2n2c(CCCC(=O)NCc3ccco3)nnc12 | 34.6 µM (active)
CC1(C)Cc2nc3sc4c(SCC(=O)NC(c5ccccc5)c5ccccc5)ncnc4c3cc2CO1 | 3.46 µM (active)
COc1ccccc1CNS(=O)(=O)c1cc(CN2C(=O)c3cccnc3C2=O)ccc1OC | 27.5 µM (active)
CN(C)CCCn1c(SCC(=O)Nc2nc(-c3cccc(Br)c3)cs2)nc2ccccc2c1=O | inactive
CCOC(=O)CCCCC(=O)c1[nH]c(=O)[nH]c1CSc1nnc2c3cc(Br)ccc3n(C)c2n1 | 10.9 µM (active)
CCOC(=O)C1CCN(C(=O)c2cc3c(=O)n4ccccc4nc3s2)CC1 | 43.6 µM (active)
O=C(O)CCNc1ccc(NCCC(=O)O)c2c1C(=O)c1ccccc1C2=O | inactive
COc1ccc(-n2nnc3c(=O)n(CC(=O)NCC4CCCO4)cnc32)cc1 (stereo not drawn) | 9.74 µM (active)
COc1ccc(CNC(=O)CN2C(=O)NC(C)(c3cccc(Br)c3)C2=O)cc1 (stereo not drawn) | inactive
CCc1cc2c(=O)nc3n(c2s1)Cc1ccccc1/C3=C(/O)c1cccc([N+](=O)[O-])c1 | 3.89 µM (active)
CC1CCN(S(=O)(=O)c2ccc3nc(N4CCN(c5ccccc5)CC4)ccc3c2)CC1 | 13.8 µM (active)
CN1C(=O)c2ccc(C(=O)Nc3ccc(Br)cn3)cc2C1=O | 21.8 µM (active)
CC[n+]1ccc(/C=C/c2ccc(N(C)C)cc2)c2ccccc21 | inactive
Cc1ccc(-n2c(=S)[nH]c3sc4c(c3c2=O)CCC4)cc1 | 6.15 µM (active)
NCCNC(=O)Cc1ccc(NC(=O)Cc2ccc(Nc3ncnc4c3ncn4[C@@H]3O[C@H](CO)[C@@H](O)[C@H]3O)cc2)cc1 | 2.75 µM (active)
CCOC(=O)c1cc2c(=O)n3ccccc3nc2n(Cc2ccco2)c1=NC(=O)c1ccccc1OCC | 38.9 µM (active)

SMILES | Potency
COC(=O)c1nc2ccc(N3CCOCC3)cc2c(C)c1C(=O)OC | 34.6 µM (active)
COC(=O)Cn1cnc2c(C#N)c3n(c2c1=O)CCCC3 | 21.9 µM (active)
CC(C)(C)C(=O)Nc1ccccc1C(=O)NCc1ccco1 | inactive
CCN(CC)CCCN1C=C2C(=O)C(C)(OC(=O)C3CCCC3)C(=O)C=C2C=C1c1ccsc1 (stereo not drawn) | inactive
COc1cccc(CNC(=O)c2ccc(CS(=O)Cc3ccc(C)cc3)o2)c1 (stereo not drawn) | inactive
CC(=O)c1sc(NC(=O)C(C)C)nc1C | 17.3 µM (active)
CCOC(=O)CNC(=O)CSc1nc2c(C)cccc2cc1CC | 17.3 µM (active)
CC1(C)Cc2c(sc3c2c2ncnn2c2nnc(SCC(=O)NCc4ccco4)n32)CO1 | 6.91 µM (active)
CC1CCCCN1C(=O)c1ccccc1NC(=O)c1ccco1 (stereo not drawn) | inactive
O=C(O)c1cc(-c2ccc(Br)s2)nc2ccccc12 | 3.46 µM (active)
CCN(c1ccccc1)S(=O)(=O)c1ccc(OC)c(NC(=O)C2CC(=O)N(Cc3ccccc3)C2)c1 (stereo not drawn) | inactive
Cc1cccc(C(=O)Nc2ccccc2C(=O)NCc2ccco2)c1 | inactive
COc1ccc(OC)c(CNC(=O)C2CCN(C(=O)N(C)C)CC2)c1 | inactive
CC(NC(=O)c1ccccc1NC(=O)c1ccco1)C(=O)O (stereo not drawn) | inactive
CCOC(=O)c1sc(=NC(=O)c2ccc(S(=O)(=O)N(C)c3ccccc3)cc2)n(C)c1C | 30.8 µM (active)
Cc1cc(C)nc(NS(=O)(=O)c2ccc(N3C(=O)c4ccccc4C3=O)cc2)n1 | 29.8 µM (active)
CCOC(=O)CNC(=O)CSc1ccc2nnc(-c3cccnc3)n2n1 | inactive
O=C(Nc1ccccc1C(=O)NCc1ccco1)c1ccccc1 | inactive
c1ccc(COn2nnc3ccccc32)c(COn2nnc3ccccc32)c1 | inactive
